Measured values reported in PubChem BioAssay (EPA / NIEHS).
The source made the active and inactive calls. How the source made its calls: active means hit-call score of the fitted dose curve at least 0.9, where 1 is the maximum; inactive means score below 0.9.

Legend:
Details in all cases: mRNA level, 48 h; actives raise or lower the signal
[1] = read-out: Insulin Like Growth Factor 1 (IGF1), IGF1 (gene 3479); experiment: LTEA_HepaRG_IGF1: Life Technologies and Expression Analysis (LTEA) Assay for Insulin Like Growth Factor 1 (IGF1) using HepaRG (AID 2283506)
How it was run: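 Expression measured by TaqMan qRT-PCR on a Fluidigm array, with three housekeeping genes for normalisation, after 48 h treatment of HepaRG cells. Top concentration 100 uM with half-log steps, 0.5% DMSO vehicle, bidirectional fit.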

[2] = read-out: Intercellular Adhesion Molecule 1 (ICAM1), ICAM1 (gene 3383); experiment: LTEA_HepaRG_ICAM1: Life Technologies and Expression Analysis (LTEA) Assay for Intercellular Adhesion Molecule 1 (ICAM1) using HepaRG (AID 2283507)
How it was run: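 Gain or loss of transcript in HepaRG hepatic cells is quantified by qRT-PCR after 48 h chemical exposure (up to 100 uM, half-log steps), with DMSO as baseline.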

[3] = read-out: Insulin-like growth factor-binding protein 1 (IGFBP1), IGFBP1 (gene 3484); experiment: LTEA_HepaRG_IGFBP1: Life Technologies and Expression Analysis (LTEA) Assay for Insulin-like growth factor-binding protein 1 (IGFBP1) using HepaRG (AID 2283508)
How it was run: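 mRNA induction or loss was quantified by qRT-PCR after 48 h chemical exposure of human HepaRG cells, with 0.5% DMSO as vehicle and baseline. Concentration-response over eight points up to 100 uM.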

[4] = read-out: Interleukin 6 (IL6), IL6 (gene 3569); experiment: LTEA_HepaRG_IL6: Life Technologies and Expression Analysis (LTEA) Assay for Interleukin 6 (IL6) using HepaRG (AID 2283509)
How it was run: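 Transcript levels, normalized to three housekeeping genes, were quantified by qRT-PCR after 48 h chemical treatment of HepaRG cells. Eight-point half-log series from 100 uM in 0.5% DMSO, duplicates. Fitted both directions against DMSO baseline.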

[5] = read-out: Keratin 19 (KRT19), KRT19 (gene 3880); experiment: LTEA_HepaRG_KRT19: Life Technologies and Expression Analysis (LTEA) Assay for Keratin 19 (KRT19) using HepaRG (AID 2283512)
How it was run: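 Gene-expression endpoint in the human liver line HepaRG after 48 h exposure to up to 100 uM test chemical with 0.5% DMSO vehicle; KRT19 mRNA by qRT-PCR, analyzed bidirectionally versus DMSO.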

[6] = read-out: JUN Transcription Factor, JUN (gene 3725); experiment: LTEA_HepaRG_JUN: Life Technologies and Expression Analysis (LTEA) Assay for JUN Transcription Factor using HepaRG (AID 2283513)
How it was run: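 mRNA measured by TaqMan qRT-PCR after 48 h chemical exposure of HepaRG cultures; normalization to three housekeeping genes. Duplicate eight-point half-log curves from 100 uM in 0.5% DMSO; gain or loss fitted against DMSO baseline.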

[7] = read-out: Lipase C (LIPC), LIPC (gene 3990); experiment: LTEA_HepaRG_LIPC: Life Technologies and Expression Analysis (LTEA) Assay for Lipase C (LIPC) using HepaRG (AID 2283514)
How it was run: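 LIPC expression was quantified by qRT-PCR against three housekeeping genes (ACTB, GAPDH, POLR2A). Differentiated human HepaRG cells received eight half-log doses (top 100 uM, 0.5% DMSO) in duplicate for 48 h; fitting bidirectional relative to DMSO.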

[8] = read-out: Lipoprotein lipase (LPL), LPL (gene 4023); experiment: LTEA_HepaRG_LPL: Life Technologies and Expression Analysis (LTEA) Assay for Lipoprotein lipase (LPL) using HepaRG (AID 2283515)
How it was run: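 LPL transcript levels quantified by TaqMan qRT-PCR against three housekeeping genes after 48 h chemical treatment of HepaRG cells. Eight-point half-log series from 100 uM in 0.5% DMSO, tested in duplicate; bidirectional fitting versus vehicle.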

[9] = read-out: Potassium channel subfamily K member 1 (KCNK1), KCNK1 (gene 3775); experiment: LTEA_HepaRG_KCNK1: Life Technologies and Expression Analysis (LTEA) Assay for Potassium channel subfamily K member 1 (KCNK1) using HepaRG (AID 2283511)
How it was run: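 KCNK1 transcript measured by TaqMan qRT-PCR against three housekeeping genes, after HepaRG cells were treated 48 h with eight half-log concentrations (top 100 uM, 0.5% DMSO). Curves fitted bidirectionally relative to vehicle.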

[10] = read-out: Interleukin 6 Receptor (IL6R), IL6R (gene 3570); experiment: LTEA_HepaRG_IL6R: Life Technologies and Expression Analysis (LTEA) Assay for Interleukin 6 Receptor (IL6R) using HepaRG (AID 2283510);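 on AC50: differentiated human HepaRG liver cells in serum-free induction medium; TaqMan qRT-PCR signal normalized to ACTB GAPDH and POLR2A housekeeping genes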
How it was run: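 IL6R transcript level by qRT-PCR after 48 h chemical exposure (8-point, half-log, max 100 uM, 0.5% DMSO vehicle) of HepaRG cells in serum-free induction medium. Normalized to three housekeeping genes; curves fitted in both directions relative to DMSO.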

Measured: AC50

O=C(O)CC(O)(CC(=O)O)C(=O)O
inactive: [1] | [2] | [3] | [4] | [5] | [6] | [7] | [8]

Oc1ccc(O)cc1
inactive: [1] | [2] | [3] | [4] | [6] | [7] | [8]

O=C1O[C@H]([C@H](O)CO)C(O)=C1O
inactive: [1] | [2] | [3] | [4] | [9] | [6] | [7] | [8]

O=[Si]=O
inactive: [1] | [2] | [3] | [4] | [9] | [6] | [7] | [8]

Cc1cc(Cc2ccc(N)c(C)c2)ccc1N
inactive: [2] | [3] | [4] | [10] | [9] | [5] | [6] | [7] | [8]

NC1CCCCC1
inactive: [2] | [3] | [4] | [10] | [9] | [6] | [7] | [8]

CC(C)OC(=O)C(C)(C)Oc1ccc(C(=O)c2ccc(Cl)cc2)cc1
inactive: [1] | [2] | [3] | [4] | [9] | [5] | [7] | [8]

C=CCCCCCCCCCCCC
inactive: [2] | [3] | [4] | [10] | [9] | [5] | [6] | [7] | [8]

NC(=Nc1ccccc1)Nc1ccccc1
active: [3] 13.2 µM
inactive: [1] | [2] | [4] | [9] | [6] | [7] | [8]

Cc1cc(SC2=C(O)C[C@@](CCc3ccc(N)cc3)(C(C)C)OC2=O)c(C(C)(C)C)cc1CO
inactive: [2] | [3] | [4] | [10] | [9] | [5] | [6] | [7] | [8]

CCOCCOCCO
inactive: [2] | [3] | [4] | [10] | [9] | [6] | [7] | [8]

CCCCCCCCCCCCCCCCO
inactive: [1] | [2] | [3] | [4] | [5] | [6] | [7] | [8]

COC(=O)CCC(=O)OC
inactive: [1] | [2] | [3] | [4] | [5] | [6] | [7] | [8]

CC(=O)OCC(COC(C)=O)OC(C)=O
inactive: [1] | [2] | [3] | [4] | [9] | [5] | [6] | [7] | [8]

CCCCCCC(CCCCCCCCCCC(=O)OCC(COC(C)=O)OC(C)=O)OC(C)=O (centres undefined)
inactive: [1] | [2] | [3] | [4] | [5] | [6] | [7] | [8]

CCCCC(CC)CO (centres undefined)
inactive: [2] | [3] | [4] | [10] | [9] | [5] | [6] | [7] | [8]

CC(C)c1cccc(C(C)C)c1NC(=O)NS(=O)(=O)c1cc(C(C)(C)O)co1
active: [1] 50 µM
inactive: [2] | [3] | [4] | [9] | [6] | [7] | [8]

COc1ccc(OC(F)(F)F)cc1CN[C@H]1CCCN[C@H]1c1ccccc1
inactive: [1] | [5] | [7]
active: [2] 75.7 µM | [3] 71.7 µM | [4] 82.9 µM | [6] 78.9 µM | [8] 82.9 µM

CCN(CC)CCOc1ccc(C(=C(Cl)c2ccccc2)c2ccccc2)cc1
active: [2] 77.1 µM | [3] 61.2 µM | [4] 81.8 µM | [6] 66.2 µM | [7] 24.1 µM | [8] 17.8 µM
inactive: [10] | [5]

CCCCC(CC)COC(=O)CCCCCCCC(=O)OCC(CC)CCCC (centres undefined)
inactive: [2] | [3] | [4] | [9] | [6] | [7] | [8]

Oc1ccccc1O
inactive: [2] | [3] | [4] | [9] | [6] | [7] | [8]

Nc1nc(=S)c2[nH]cnc2[nH]1
active: [4] 14.8 µM | [10] 8.69 µM | [6] 7.57 µM | [7] 5.83 µM | [8] 19.1 µM
inactive: [2] | [3] | [5]

Nc1nc(Cl)nc2c1ncn2[C@H]1C[C@H](O)[C@@H](CO)O1
active: [3] 4.82 µM | [4] 16.1 µM | [9] 1.36 µM | [7] 1.03 µM | [8] 1.03 µM
inactive: [2]
